Laboratory results: PubChem BioAssay (EPA / NIEHS)
Records with an inconclusive call do not appear. Active and inactive are the calls of the source. Rule for the calls: active = hit-call score of the fitted dose curve at least 0.9, where 1 is the maximum; inconclusive = response in the unintended direction; inactive = score below 0.9.

Read-out: alkyl and aryl transferase (GSTA2), GSTA2 (gene 2939)
Assay: CLD_GSTA2_24hr: CellzDirect (CLD) Gene Expression Assay for alkyl and aryl transferase (GSTA2) at 24 hours (AID 2283693)
Procedure: CLD_24hr is a cell-based, multiplexed-readout assay that uses hepatocyte, a human liver primary cell, with measurements taken at 24 hours after chemical dosing in a 96-well plate.CLD_GSTA2_24hr is one of 16 assay component(s) measured or calculated from the CLD_24hr assay. It is designed to make measurements of mRNA induction, a form of inducible reporter, as detected with chemiluminescence signals by Quantitative Nuclease Protection Assay (qNPA) technology.Data from the assay component CLD_GSTA2_24hr was analyzed at the endpoint, CLD_GSTA2_24hr, in the positive analysis fitting direction relative to DMSO as the negative control and baseline of activity. Using a type of inducible reporter, gain-of-signal activity can be used to understand changes in the reporter gene as they relate to the gene GSTA2. Furthermore, this assay endpoint can be referred to as a primary readout. To generalize the intended target to other relatable targets, this assay endpoint is annotated to the transferase intended target family, where subfamily is alkyl and aryl transferase.
Human hepatocyte cultures were treated daily for two consecutive days with fresh dosing solutions containing appropriate concentrations of the 320 ToxCast chemicals (chemical identities were blinded to CellzDirect and other ToxCast collaborators), vehicle control (0.2% DMSO), and positive control inducers as summarized in Table 1. Due to the large number of treatment groups and chemicals examined, the ToxCast chemicals were divided into two groups (spanning two independent cultures of hepatocytes from separate donor preparations (Hu778: ToxCast plates 1 and 2; Hu776: ToxCast plates 3 and 4). Each preparation of human hepatocyte cultures was treated with respective vehicle control, medium only control, set of six positive controls/reference chemicals for the five hepatic receptor pathways, and a subset of eight of the ToxCast chemicals (indoxacarb, pyrithiobac-sodium, norflurazon, cyhalofop-butyl, methomyl, thiram, acetochlor, and propiconazole). These replicate data, coupled with internal replicates designed within the blinded ToxCast chemical library, provided additional data to evaluate interindividual differences between hepatocyte preparations and their potential impact on chemical profiles.Cell morphology and integrity were evaluated using phase-contrast microscopy as an indicator of hepatocyte cell health (Tyson & Green, 1987). Cultures for each treatment group (i.e., media, vehicle [0.2% DMSO], positive control inducers [multiple concentrations], and the ToxCast chemicals [multiple concentrations]) were observed and cell morphology was assessed relative to vehicle control cultures at each harvest time point (0, 6, 24, or 48 h). […] Images were evaluated at the conclusion of the study to assess changes in cell integrity and account for the effects of chemical exposure on uncharacteristic changes in concentration-dependent gene expression profiles. The results from these determinations of apparent cytotoxicity were annotated (yes/no) alongside the corresponding qNPA data for reference.At the conclusion of each treatment period, hepatocyte cultures (96-well) were washed with 1 volume of HBSS, lysed by addition of 25 ul ArrayPlate lysis buffer (HTG, Tucson, AZ), and 70 ul/well of Denaturation Oil, denatured by incubation at 95C for 10 min, and frozen at approximately -70C until analysis by nuclease protection assay (qNPA) (Roberts et al., 2007). For qNPA analysis, cell lysates were thawed at 50C for approximately 30 min, qNPA probes were added, and samples were incubated at 95C for 10 min to begin the detection process by denaturing the target RNA, dissociating the duplexes and secondary structure hybridization. At the conclusion of the hybridization period, S1 nuclease reagent was added to each sample to digest all nonprotected nucleotides at 50C for 60-90 min. […]

Structure (SMILES) | outcome
CCC(C)(NC(=O)c1cc(Cl)c(C)c(Cl)c1)C(=O)CCl (stereo not drawn) | inactive
COC(=O)c1ccccc1CS(=O)(=O)NC(=O)Nc1nc(OC)cc(OC)n1 | inactive
CCOCN(C(=O)CCl)c1c(C)cccc1CC | inactive
CN1CSC(=S)N(C)C1 | inactive
[2H]C1([2H])[n+]2ccccc2-c2cccc[n+]2C1([2H])[2H] | inactive
O=C(O)COc1ccc(Cl)cc1Cl | inactive
O=C(NC(=O)c1c(F)cccc1F)Nc1ccc(OC(F)(F)C(F)OC(F)(F)F)c(Cl)c1 (stereo not drawn) | inactive
CC(C)(C)C(O)C(Oc1ccc(Cl)cc1)n1cncn1 (stereo not drawn) | inactive
CC(C)N(C(=O)COc1nnc(C(F)(F)F)s1)c1ccc(F)cc1 | inactive
O=[N+]([O-])/N=C1\NCCN1Cc1ccc(Cl)nc1 | inactive
CCCN(CCC)c1c([N+](=O)[O-])cc(C(F)(F)F)cc1[N+](=O)[O-] | inactive
CCS(=O)(=O)c1cccnc1S(=O)(=O)NC(=O)Nc1nc(OC)cc(OC)n1 | inactive
C[C@H]1[C@H](c2ccc(Cl)cc2)SC(=O)N1C(=O)NC1CCCCC1 | inactive
CNC(=O)CSP(=S)(OC)OC | inactive
CCC(C)Nc1c([N+](=O)[O-])cc(C(C)(C)C)cc1[N+](=O)[O-] (stereo not drawn) | inactive
O=[N+]([O-])c1c(Cl)c(Cl)c(Cl)c(Cl)c1Cl | inactive
Oc1cc(Cl)ccc1Oc1ccc(Cl)cc1Cl | inactive
CC(C)OC(=O)Nc1cccc(Cl)c1 | inactive
CCOC1Oc2ccc(OS(C)(=O)=O)cc2C1(C)C (stereo not drawn) | inactive

Structure (SMILES) | outcome
COP(=O)(OC)OC=C(Cl)Cl | inactive
C#CCN1C(=O)COc2cc(F)c(N3C(=O)C4=C(CCCC4)C3=O)cc21 | inactive
Clc1ccccc1-c1nnc(-c2ccccc2Cl)nn1 | inactive
O=S1OCC2C(CO1)C1(Cl)C(Cl)=C(Cl)C2(Cl)C1(Cl)Cl (stereo not drawn) | inactive
COC(=O)c1ccccc1S(=O)(=O)NC(=O)Nc1nc(C)nc(OC)n1 | inactive
O=S(=O)(O)C(F)(F)C(F)(F)C(F)(F)C(F)(F)C(F)(F)C(F)(F)C(F)(F)C(F)(F)F | inactive
CNC(=O)Oc1cccc(N=CN(C)C)c1 | inactive
CC(C)(C)C(O)/C(=C\c1ccc(Cl)cc1Cl)n1cncn1 (stereo not drawn) | inactive
Oc1ccc(Cl)cc1Cc1ccccc1 | inactive
N#CN | inactive
CC[C@H](C)[C@H]1O[C@]2(C=C[C@@H]1C)C[C@@H]1C[C@@H](C/C=C(\C)[C@@H](O[C@H]3C[C@H](OC)[C@@H](O[C@H]4C[C@H](OC)[C@@H](O)[C@H](C)O4)[C@H](C)O3)[C@@H](C)/C=C/C=C3\CO[C@@H]4[C@H](O)C(C)=C[C@@H](C(=O)O1)[C@]34O)O2 (tested in a mixture with another compound) | inactive
CC1(c2ccc(Oc3ccccc3)cc2)OC(=O)N(Nc2ccccc2)C1=O (stereo not drawn) | inactive
OCCOc1ccccc1 | inactive
Cc1cc(C)nc(NC(=O)NS(=O)(=O)c2ccccc2C(=O)OC2COC2)n1 | inactive
COc1cc(OC)nc(NC(=O)NS(=O)(=O)c2cc(NC=O)ccc2C(=O)N(C)C)n1 | inactive
CCN(CC)C(=O)SCc1ccc(Cl)cc1 | inactive
O=C1c2ccccc2C(=O)N1SC(Cl)(Cl)Cl | inactive
COC(=O)c1ccccc1S(=O)(=O)NC(=O)N(C)c1nc(C)nc(OC)n1 | inactive
N#Cc1c(Cl)c(Cl)c(Cl)c(C#N)c1Cl | inactive
